p53 reactivator: restores transcriptional activity of mutant p53; H1299 p53-A138V BP100-luciferase reporter, luminescence, 24 h; Potency, µM (titrated, usually from 92.2 µM), for inactives: at the top dose activity change, positive = activation, usual class: activators; actives 0.063% (n = 320,000); AID 504706; further: potency means the concentration at half of the fitted maximal effect; % of control where 0% means no effect; nearly all actives have a fitted effect of over 45% in size
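H1299 (p53-null), stable ts p53-A138V + BP100-Luc; 1000 cells/well, Opti-MEM/10% FBS; cpd 4 pt, 1:5; 24 h, 37 deg C, 5% CO2; detection reagent 10 min RT; luminescence.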
TSHR antagonist: blocks TSH signaling through the human TSH receptor; P16473; TSHR-expressing cells, TSH-stimulated cAMP HTRF, 2 h; stronger effect = lower value; activity change, negative = inhibition, % at 11.5 µM; actives 0.2% (n = 330,000); AID 504810;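 active means activity change below a set negative limit, meaning inhibition stronger than a set level, cut at about -70% in these data; inconclusive means activity change between two set negative limits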; further: on the % scale 0 is the no-effect control and ±100 the full control effect
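TSHR-expressing cells, 200/well, pre-treated with compound, then stimulated with EC80 TSH (4nM final) for 2 hours at 37 deg C. cAMP measured by competitive HTRF: anti-cAMP cryptate antibody in lysis buffer plus cAMP-d2, read after 30 minutes at room temperature.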
TCR act: activators of T cell receptors. Potency, µM (top dose mostly 9.22 µM), for the others: top-dose activation of IL-2 secretion, hits mostly activators. 330,000 tested, under 10 active. primary human leukocytes, anti-CD3, IL-2 HTRF, 48 h; further: % of control where 0% means no effect
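Primary human leukocytes were stimulated with a-CD3 beads plus compounds for 48 hr without co-stimulation; secreted IL-2 was quantified by HTRF using a-IL-2-K (europium cryptate) and a-IL-2-d2, excited at 320nm with acceptor emission read at 665nm.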
BRCA1 expr act: increases BRCA1 expression. MCF7-BRCA1-FFLuc reporter, luminescence, 48 h; response scale: scaled: vehicle 0%, 10 µM genistein 100%. Potency, µM (doses to about 46.1 µM), for the others: top-dose activation, hits mostly activators. actives 1.1% (n = 380,000). AID 624202; further: potency means the concentration at half of the fitted maximal effect; nearly all actives have a fitted effect of over 80% in size
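Compounds are tested at multiple concentrations on MCF7 BRCA1-luciferase reporter cells seeded at 2000 per well; after 48 h, a single luminescence end-point is taken and curves fitted to the normalized data.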
N370S GC mod: inhibits or activates N370S mutant glucocerebrosidase; N370S GC spleen homogenate, 4MU-glucoside fluorescence; Potency, µM (titrated, usually from 59.4 µM), for the others: top-dose activity change, negative = inhibition, hits mostly inhibitors; actives 0.092% (n = 330,000);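 further: potency means the concentration at half of the fitted maximal effect; 0% = full enzyme activity and -100% = no enzyme basal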
GLS inh: blocks human kidney-isoform glutaminase activity. GLS enzymatic activity, qHTS titration. AID 624170. Potency, µM (highest dose often 45.5 µM), for the others: at the highest dose activity change, negative = inhibition, usual class: inhibitors. actives 0.21% (n = 410,000). O94925; further: potency means the concentration at half of the fitted maximal effect; on the % scale 0 is the no-effect control and ±100 the full control effect
Target sequence (O94925 whole entry, looked up, canonical isoform): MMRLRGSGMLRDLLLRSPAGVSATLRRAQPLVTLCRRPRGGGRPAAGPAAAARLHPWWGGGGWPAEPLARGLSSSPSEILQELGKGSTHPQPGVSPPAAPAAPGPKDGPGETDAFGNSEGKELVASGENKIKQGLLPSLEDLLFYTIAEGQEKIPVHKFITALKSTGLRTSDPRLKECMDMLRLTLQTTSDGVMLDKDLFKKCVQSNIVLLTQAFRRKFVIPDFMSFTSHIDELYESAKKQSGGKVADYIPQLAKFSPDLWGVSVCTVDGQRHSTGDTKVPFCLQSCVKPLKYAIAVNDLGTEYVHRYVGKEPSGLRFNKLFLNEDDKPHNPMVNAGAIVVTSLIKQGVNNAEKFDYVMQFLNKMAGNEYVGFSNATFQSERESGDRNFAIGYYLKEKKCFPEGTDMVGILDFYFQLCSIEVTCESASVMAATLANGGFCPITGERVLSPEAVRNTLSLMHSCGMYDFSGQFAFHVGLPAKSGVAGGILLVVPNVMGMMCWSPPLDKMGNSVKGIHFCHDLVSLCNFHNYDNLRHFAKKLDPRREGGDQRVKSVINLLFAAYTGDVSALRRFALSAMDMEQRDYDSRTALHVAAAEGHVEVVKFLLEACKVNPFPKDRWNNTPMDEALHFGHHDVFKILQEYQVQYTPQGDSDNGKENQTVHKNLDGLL
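Coupled fluorescence readout: glutamate oxidase/HRP/Amplex Red detect glutamate formed by hKGA from L-glutamine (1 mM solution added). Buffer 45 mM KH2PO4 pH 8.2, 0.02% Tween-20; reads at t0 and 30 min RT.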
Active calls of the source: *; ? = inconclusive; · = no result given; [ ] = remark or other dose. This is a sample that favours compounds with a hit; in the whole collection about 1.4% have one here. Unless noted, the call rests on the fitted dose curve; in most records, active means well fitted curve in the direction sought with a large enough effect; inconclusive means small, poorly fitted or top-dose-only effect, or another doubt; inactive means no such curve, though single readings can be large; an effect the other way counts as inactive or inconclusive.

SMILES	p53 reactivator	TSHR antagonist	TCR act	BRCA1 expr act	N370S GC mod	GLS inh
N/C(=N\OC(=O)CCC1CCCC1)c1ccccn1	?	-1	-4%[46.1 µM]	7.1µM*	-8%	-3%
CCCN(CCC)CCCNC(=O)c1ccc2c(Cl)c3c(nc2c1)CCC3	12%	-27	2%	-14%	-5%	1%
CCOC(=O)CC(NC(=O)c1cc2cc(Br)cc(OC)c2oc1=O)c1ccc(OC)cc1 (stereo not drawn)	·	·	·	29%	·	11%
CC(C)(C)c1ccc(-c2nnc(NC(=O)c3ccccc3)s2)cc1	-3%	15	3%	3.2µM*	2%	6%
Cc1cccc(CC(=O)NCC2CCCCC2)c1	?	11	2%	10µM*	0%	-2%
CCOC(=O)c1c(/C=N/Nc2ccccc2)c2sc(C)cc2n1C	·	33	·	·	·	·
COc1ccc(-c2cn3cccnc3n2)cc1NC(=O)C(C)C	·	0	·	·	25%	·
CC(C)Oc1ccc(C(=O)NCCNC(=O)c2ccco2)cc1	9%	-94*	-2%	61%	0%	-13%
CCOC(=O)C1=C(CS(=O)(=O)c2ccc(F)c(C)c2)NC(=O)NC1c1ccccc1OC (stereo not drawn)	·	·	·	-9%	·	-14%
O=C(CCSc1ccc(Cl)cc1)N1CCCCCC1	?	-9	-4%	13µM*	6%	12%
COc1cc(OC)cc(-c2noc(-c3csc([C@H]4C[C@H](O)[C@@H](CO)O4)n3)n2)c1	·	·	·	3.2µM*	·	3%
CN(C)c1ccc(/C=C\C=C/c2ccnc3ccccc23)cc1	·	·	·	6%	·	·
CC(=O)N(CC(O)CO)c1c(I)c(C(=O)NCCO)c(I)c(C(=O)NCC(O)CO)c1I (stereo not drawn)	·	·	·	·	·	2%
CCCC(=O)Nc1ccc(C(=O)COC(=O)C2=COCCO2)cc1	3%	2	-4%	34%	1%	0%
Nc1nnc(SCc2cn3cc(Cl)ccc3n2)s1	4%	-1	-6%	65%	21%	0%
O=C(Nc1ccc2c(c1)OCO2)c1ccccc1	?	8	-7%	?	1%	-3%
Cc1ccc(N=Cc2sc(O)c3ccccc23)c(C)c1	7%	1	5%	3.2µM*	-3%	7%
COc1cc2c(c(OC)c1OC)-c1ccc(OC)c(=O)cc1[C@@H](NC=O)CC2	·	·	·	·	-5%	·
Cc1ccsc1/C=C/c1ccc2cccc(O)c2n1	40µM*	-5	-2%	-27%	7%	-5%
COc1ccc(-n2c(-c3ccc(C(C)(C)C)cc3)n[nH]c2=S)c(OC)c1	·	·	·	-2%	·	?
Cc1ccc(C)c(OCc2cc(C(=O)N3CCN(c4ccccc4)CC3)no2)c1	?	-16	-8%	7.1µM*	-1%	10%
O=C(Nc1ccc(NC(=O)C2CCCCC2)cn1)c1ccco1	-12%	6	2%	95%	11%	3%
Cc1ccc(CNS(=O)(=O)c2ccc(CN3C(=O)c4cccnc4C3=O)s2)o1	0%	-89*	-2%	-1%	-19%	2%
O=C(Nc1nnc(C2CCCCC2)s1)C1CCN(C(=O)c2ccco2)CC1	·	·	·	5%	·	·
O=C(Nc1ccc2c(c1)Cc1cc([N+](=O)[O-])ccc1-2)C(F)(F)F	·	·	-5%	4µM*	·	-2%
SMILES	p53 reactivator	TSHR antagonist	TCR act	BRCA1 expr act	N370S GC mod	GLS inh
N#Cc1nc(-c2cccs2)oc1NCCc1ccccc1	?	-4	-3%	11µM*	?	-4%
CCOC(=O)c1ccc(NC(=O)c2nn(C)cc2Br)cc1	17%	-7	-5%	5µM*	5%	6%
Cc1ccc(C)c(Cn2c3ccccc3c3cnn(CC(=O)NC(C)CCc4ccccc4)c(=O)c32)c1 (stereo not drawn)	·	·	·	·	·	7%
Cn1nccc1C(=O)Nc1ccc2c(c1)OCO2	20%	-19	-4%	13µM*	-4%	2%
Cc1ccc(C)c(N2CCN(C3(c4ccccc4)C(=O)c4ccccc4C3=O)CC2)c1	·	·	·	·	·	-1%
O=C(O)c1ccc(-n2ncc3c2/C(=C\c2cccc([N+](=O)[O-])c2)CC3)cc1	·	·	13%	68%	·	12%
CC(C)C[C@@H](NC(=O)[C@@H](COC(C)(C)C)NC(=O)[C@H](Cc1ccc(O)cc1)NC(=O)[C@@H](CO)NC(=O)[C@@H](Cc1c[nH]c2ccccc12)NC(=O)[C@@H](Cc1cnc[nH]1)NC(=O)[C@@H]1CCC(=O)N1)C(=O)N[C@H](CCCN=C(N)N)C(=O)N1CCC[C@H]1C(=O)NNC(N)=O	·	·	·	·	·	39%
CCOC(=O)c1ccc(NC(=S)Nc2ccc(C)cc2)cc1	2%	-5	1%	13µM*	6%	13%
Cc1ccccc1N=Cc1cccc(O)c1O	-20%	-5	-7%	-20%	-2%	?
COc1cccc(-c2nnc3n2N=C(c2c(OC)cccc2OC)CS3)c1	·	·	·	·	-4%	·
Cc1cc(C=O)c(C)n1-c1cc(C(=O)O)cc(C(=O)O)c1	-1%	-6	-4%	11%	0%	18µM*
CCN(C(=O)CSc1nnc(-c2ccccc2)o1)c1c(N)n(Cc2ccccc2)c(=O)[nH]c1=O	-1%	-109*	-11%	-26%	11%	-8%
COc1cc(/C=N/NC(=S)Nc2cccc(S(=O)(=O)N(C)C)c2)ccc1O	1%	-14	1%[46.1 µM]	1%	-17%	10µM*
Nc1cc(Cl)nc(N/N=C/c2ccccc2[N+](=O)[O-])n1	6%	-7	-3%	11µM*	-3%	7%
COc1ccc(OCCCSc2ncccn2)cc1	?	-10	4%	13µM*	-19%	6%
Cn1cccc1C(=O)C(=O)Nc1ccccc1C(F)(F)F	?	15	6%	3%	-3%	0%
C=CCNC(=O)N1CCc2nc(COc3ccccc3)c3c(c2C1)CO[C@@H](C)C3	·	·	·	·	-10%[12.8 µM]	·
Ic1ccc(Nc2nc(NCCN3CCOCC3)nc(N3CCOCC3)n2)cc1	·	·	·	-43%	·	·
CCCCn1cnc2c(SCCc3ccccc3)nc(N)nc21	·	·	0%	61%	·	1%
Cc1ccc(Cn2ccnc2C(=O)Nc2ccccc2)cc1	?	-14	-2%	13µM*	-12%	2%
Cc1cc2nc(-c3ccccc3)cc(=O)n2[nH]1	4%	-2	0%	10µM*	5%	-4%
Nc1ccc(/C=C/c2cccc3cccnc23)cc1	·	·	·	10%	·	·
Clc1ccc(-c2noc3ncnc(NCCc4ccccc4)c23)cc1	·	·	·	-19%	·	-1%
CCOc1ccc(N(CC(=O)Nc2ccc(C)c(C)c2)S(=O)(=O)c2c(C)[nH]c(=O)[nH]c2=O)cc1	-1%	3	0%	-2%	7.1µM*	8%
O=C(Nc1nnc(-c2ccc(F)cc2)s1)c1ccco1	19%	-7	4%	2.8µM*	-14%	1%
O=C(/C=C/c1ccco1)OCC(=O)c1ccc(OC(F)F)cc1	4%	-1	2%	8%	·	-15%
O=c1c2nccnc2[nH]c(=S)n1Cc1ccccc1Cl	0%	9	4%	1%	2%	10µM*
COc1cc2c(NC3CCN(C)CC3)nc(N3CCCN(C)CC3)nc2cc1OCCCC(C)C	·	·	·	-70%	·	·

Assay outcomes: PubChem BioAssay, National Center for Advancing Translational Sciences (NCATS)
